Source: PubChem (Buhrlage Lab, Dana-Farber Cancer Institute and Novartis Institutes for BioMedical Research (Cambridge, Mass))
USP8 inh: blocks human USP8 ubiquitin-rhodamine cleavage | P40818 | purified USP8, Ub-rhodamine cleavage fluorescence, 30 min | inhibition, % at 20 µM | hit rate 4.2% among 47,000 | AID 1645853
USP28 inh: human USP28 deubiquitinase inhibition. Q96RU2. purified USP28, Ub-rhodamine cleavage fluorescence, 30 min. inhibition, % at 25 µM. hit rate 3% among 47,000. AID 1645857
USP17 block: inhibitors of human USP17 deubiquitinase; A8MUK1; purified USP17, Ub-rhodamine cleavage fluorescence, 3 h; inhibition, % at 50 µM; hit rate 6.5% among 47,000; AID 1645855
Target sequence (A8MUK1 whole entry, looked up): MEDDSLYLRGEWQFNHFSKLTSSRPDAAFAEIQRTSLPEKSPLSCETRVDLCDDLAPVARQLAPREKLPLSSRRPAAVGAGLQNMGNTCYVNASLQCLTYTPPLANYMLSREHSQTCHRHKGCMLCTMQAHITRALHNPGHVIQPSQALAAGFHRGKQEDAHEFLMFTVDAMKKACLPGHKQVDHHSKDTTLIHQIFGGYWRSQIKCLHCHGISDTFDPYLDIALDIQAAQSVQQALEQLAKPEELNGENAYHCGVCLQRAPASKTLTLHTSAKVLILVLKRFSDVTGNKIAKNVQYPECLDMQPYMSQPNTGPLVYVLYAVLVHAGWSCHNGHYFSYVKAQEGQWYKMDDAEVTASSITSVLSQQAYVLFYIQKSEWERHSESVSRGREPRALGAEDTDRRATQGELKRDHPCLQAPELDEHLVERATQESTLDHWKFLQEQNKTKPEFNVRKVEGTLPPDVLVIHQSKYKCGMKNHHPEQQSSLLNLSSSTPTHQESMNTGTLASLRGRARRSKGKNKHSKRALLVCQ
USP30 block: human USP30 deubiquitinase inhibition; Q70CQ3; purified USP30, Ub-rhodamine cleavage fluorescence; inhibition, % at 25 µM; hit rate 5.3% among 47,000
Large screens that a line does not name were inactive. Rows were chosen to be rich in hits. Some 13% of all compounds tested hit in one or more screens of this group. Cut-off read from the data, not from the text of the source: active = inhibition above about 30%; inactive = the rest.

CCC(=O)Nc1ccc2c(c1)nc(CCN1CCCCC1)n2C	none
O=C(O)c1ccc(NS(=O)(=O)c2ccc(N3CCCC3)c([N+](=O)[O-])c2)cc1	none
COc1ccccc1OCC(=O)N1CCC(c2nc3ccccc3cc2C(N)=O)CC1	USP30 block 34
CC(=O)N1CCN(C(=O)c2ccc(NCc3ccccc3Cl)c(S(=O)(=O)Nc3cccc(C(F)(F)F)c3)c2)CC1	none
COc1cccc(C2CC(=O)Nc3ccsc32)c1OCc1ccccc1 (configuration not stated)	USP30 block 40.7
Cc1cccc(C)c1NC(=O)CN1C(=O)C2CCCC2=Nc2ccccc21 (configuration not stated)	none
COCCCn1c(-c2ccc([N+](=O)[O-])cc2)nc2c(c(=O)c3ccccc3n2C)c1=O	none
COc1ccc(NC(=O)c2cccc(-c3nc(-c4ccccc4)no3)c2)c(OC)c1	none (no result: USP17 block)
O=C(Nc1ccc2c(c1)N(C(=O)C1CCCC1)CC2)c1c(F)cccc1F	USP28 inh 93, USP17 block 32
COc1ccc(CCn2c(-c3ccccc3C)nc3c(c(=O)c4ccccc4n3C)c2=O)cc1	none (no result: USP17 block)
CC(C)Cn1cnc2c1c(=O)n(CC(=O)NCCc1ccc(F)cc1)c(=O)n2Cc1ccccc1	USP30 block 43
CN1CCc2c(sc3c2c(NCc2cccnc2)nc2nnnn23)C1	USP8 inh 39.2
O=C(C1CCCN(S(=O)(=O)N2CCCCCC2)C1)N1CCN(c2ccccc2)CC1 (configuration not stated)	USP28 inh 54
NC(=O)c1nnn(-c2ccc(NC(=O)c3ccc(F)c(F)c3)cc2)n1	USP17 block 64
CSc1cccc(C(=O)Nc2sc3c(c2C(N)=O)CCC(C)C3)c1 (configuration not stated)	none
CCCCN1CC(C(=O)Nc2ccc(C(=O)Nc3ccc(Br)c(C)c3)cc2)CC1=O (configuration not stated)	USP17 block 39
O=C(CSc1ncnc2c1oc1ccccc12)NCC1CCCO1 (configuration not stated)	none (no result: USP28 inh, USP30 block)
COc1ccc(CCNC(=O)c2c(N)n(-c3cccc(Cl)c3)c3nc4ccccc4nc23)cc1	USP8 inh 62, USP17 block 65
O=C(Nc1ccc(F)cc1)c1ccccc1N1C(=O)[C@@H]2Cc3c([nH]c4ccccc34)C(c3ccccc3)N2C1=O (some centres not stated)	none
Cc1cc2occ(CC(=O)N3CCCCC3c3nnc(-c4cnccn4)o3)c2cc1C (configuration not stated)	USP8 inh 30
Cc1cccc(C)c1NC(=O)COC(=O)c1ccc2[nH]c3c(c2c1)CCCC3	none
CCOC(=O)C1CCN(C(=O)c2cc(NC(C)=O)cc3nc(C)ccc23)CC1	none
Cc1cc(C)c(C#N)c(SCC(=O)Nc2c(C#N)cnn2-c2ccccc2)n1	USP17 block 37 (no result: USP28 inh, USP30 block)
O=C(NCc1nc(-c2cccnc2)n[nH]1)c1ccco1	none
Cc1cccc(C)c1NC(=O)Cn1c(=O)n(CCCCC(=O)NCc2ccc3c(c2)OCO3)c(=O)c2ccccc21	USP8 inh 69, USP28 inh 32, USP17 block 33, USP30 block 67
c1ccc(-c2nc3cc(-c4noc(C5CCOC5)n4)ccc3o2)cc1 (configuration not stated)	none
COc1ccc(Cn2nccc2NC(=O)c2cc(=O)c3ccccc3o2)cc1	none
CC(Oc1ccccc1)c1nnc(SCC(=O)c2ccc(F)cc2)n1C (configuration not stated)	none
COc1ccc(Br)cc1/C=C(/C#N)c1nnc2n1CCCCC2	none
CC(C)/C=c1\[nH]c(=O)/c(=C/c2ccccc2)[nH]c1=O	none
O=C(CCCC(=O)c1ccccc1)Nc1ccc(F)cc1	USP17 block 55.7
O=C(Nc1ccc(Oc2ccccc2)cc1)c1c(F)cccc1Cl	none
CCCN1C(=O)c2cc(S(=O)(=O)NC(C)C)ccc2Oc2cccnc21	none (no result: USP28 inh, USP30 block)
Cc1ccc(NC(=O)Cn2c(C)ccc(NC(=O)Nc3cccc(C)c3)c2=O)cc1	none
Cc1nc(C2CN(Cc3nc4ccccc4n3C)CCO2)cc(=O)[nH]1 (configuration not stated)	USP8 inh 31.3
O=C(COc1ccccc1)NCc1csc(-c2ccccc2)n1	USP17 block 44.2, USP30 block 31.0
C[C@@H](NS(=O)(=O)c1ccc(Br)cc1)C(=O)NCc1cscn1	none
Cc1onc(-c2ccccc2)c1CNS(=O)(=O)c1cccc2nonc12	none
CCN(c1ccccc1)S(=O)(=O)c1ccc(C(=O)Nc2nc3ccc(F)cc3s2)cc1	USP17 block 55
CCC(=O)Nc1ccc2c(c1)C(=O)N(C)C1=NCCN12	none
CC(C)N1CCN(C(=O)c2cnc(-c3ccccc3)nc2-c2ccncc2)CC1	none
C=C1CCC2[C@](C)(CCC[C@]2(C)C(=O)OC)[C@H]1CCc1ccoc1CNC(C)C(=O)O (some centres not stated)	none
CO[C@H]1/C=C/[C@@](C)(O)/C=C/C(=O)O[C@H](C)[C@@H](C)CC/C=C/1C	USP30 block 39
COc1ccc(Cl)cc1NC(=O)COC(=O)C(Cc1c[nH]c2ccccc12)NC(=O)c1ccccc1Cl (configuration not stated)	USP30 block 31
C[C@@]12CCc3occc3C1CCC13CC(CCC12)[C@@](O)(CO)C3 (some centres not stated)	USP17 block 47, USP30 block 32
O=C1CC(C(=O)Nc2cccc(Br)c2)c2ccc(F)cc2N1 (configuration not stated)	USP28 inh 39
CC1CCc2c(sc(NC(=O)c3cccc(S(C)(=O)=O)c3)c2C(N)=O)C1 (configuration not stated)	USP8 inh 75.4
O=C(Cn1c(=O)n(CC(=O)NC2CCCC2)c(=O)c2ccccc21)Nc1ccc(F)cc1	USP8 inh 37, USP28 inh 42, USP17 block 67, USP30 block 70
c1cncc(CNc2ncnc3c2sc2nc(N4CCOCC4)c4c(c23)CCC4)c1	USP17 block 32
CC1CCN(C(=O)CCS(=O)(=O)c2ccc3c(c2)NC(=O)CCS3)CC1	none
Cc1nc(C(=O)N2CCC3(CC2)CO[C@@H]([C@@]2(C)CC[C@H](O)C(C)(C)O2)C3)c(C)s1	none (no result: USP17 block)
COc1ccc(C(=O)NCC2(c3ccccc3)CCC2)cc1S(=O)(=O)N1CCOCC1	none
O=C(COc1cccc2ccc(N3CCC(Cc4ccccc4)CC3)nc12)Nc1cccc(Cl)c1	USP8 inh 84, USP17 block 39
Cn1c(NC(=O)c2cccs2)c(-c2cccs2)c(=O)c2ccccc21	none
Fc1cccc(-n2cc(-c3noc(-c4ccccn4)n3)nn2)c1	USP28 inh 80.9, USP17 block 30.1, USP30 block 88.5
CCCN1CCN(C(=O)c2c(OC)cc(=O)n3c2CCCC3)CC1	none
COc1ccc(C(=O)OCC(=O)N2CCC(Cc3ccccc3)CC2)cc1[N+](=O)[O-]	USP28 inh 36.1, USP30 block 46.5
CCNC(=O)N1CCCC(c2cccc(C(=O)NCc3cccc(OC)c3)c2)C1 (configuration not stated)	none
O=C(CSc1ccccc1)Nc1cccc2nsnc12	USP8 inh 53.1, USP17 block 31.7
Cc1cc(C(=O)NC2CCCC2)nc2cc(-c3ccccn3)nn12	none
COc1ccccc1CNC(=O)c1sc2nc(C)cc(C)c2c1-n1cccc1	none
